# In publication PMC11006913:
# Changes are numbered by the printed parent chain.
# Legend:
# Assay in all cases: PBM; 200 nM protein, PBS
# Details in all cases: dsDNA, one strand shown
# CRX [1] = target: CRX (Homo sapiens, UniProt O43186 26-111)
# ALX4 [2] = target: ALX4 (Homo sapiens, UniProt Q9H161 200-286)
# ALX4 [3] = target: ALX4 (Homo sapiens, UniProt Q9H161 200-286, Q225E)
# HOXA2 [4] = target: HOXA2 (Homo sapiens, UniProt O43364 129-215, R185T)
# CRX [5] = target: CRX (Homo sapiens, UniProt O43186 26-111, E42D)
# Chain of CRX (Homo sapiens, UniProt O43186 26-111, E42D) (O43186 26-111 E42D): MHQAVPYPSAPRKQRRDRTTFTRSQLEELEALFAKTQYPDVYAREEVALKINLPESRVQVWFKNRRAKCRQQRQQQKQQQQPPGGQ
# ALX1 [6] = target: ALX1 (Homo sapiens, UniProt Q15699 118-204, L144V)
# Chain of ALX1 (Homo sapiens, UniProt Q15699 118-204, L144V) (Q15699 118-204 L144V): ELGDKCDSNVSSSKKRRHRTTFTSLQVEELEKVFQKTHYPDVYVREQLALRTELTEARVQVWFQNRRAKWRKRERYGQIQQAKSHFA
# HOXA2 [7] = target: HOXA2 (Homo sapiens, UniProt O43364 129-215, R185K)
# Chain of HOXA2 (Homo sapiens, UniProt O43364 129-215, R185K) (O43364 129-215 R185K): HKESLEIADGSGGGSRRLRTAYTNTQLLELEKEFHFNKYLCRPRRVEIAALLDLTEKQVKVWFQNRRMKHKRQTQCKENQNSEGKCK
# ALX1 [8] = target: ALX1 (Homo sapiens, UniProt Q15699 118-204, L144R)
# Chain of ALX1 (Homo sapiens, UniProt Q15699 118-204, L144R) (Q15699 118-204 L144R): as the sequence (Q15699 118-204 L144V) above, with V27R counted along it
# HOXA2 [9] = target: HOXA2 (Homo sapiens, UniProt O43364 129-215, Y150S)
# Chain of HOXA2 (Homo sapiens, UniProt O43364 129-215, Y150S) (O43364 129-215 Y150S): as the sequence (O43364 129-215 R185K) above, with Y22S, K57R counted along it
# CRX [10] = target: CRX (Homo sapiens, UniProt O43186 26-111, R41L)
# Chain of CRX (Homo sapiens, UniProt O43186 26-111, R41L) (O43186 26-111 R41L): as the sequence (O43186 26-111 E42D) above, with R16L, D17E counted along it
# ALX1 [11] = target: ALX1 (Homo sapiens, UniProt Q15699 118-204)
# Chain of ALX1 (Homo sapiens, UniProt Q15699 118-204) (Q15699 118-204): as the sequence (Q15699 118-204 L144V) above, with V27L counted along it
# HOXA2 [12] = target: HOXA2 (Homo sapiens, UniProt O43364 129-215)
# Chain of HOXA2 (Homo sapiens, UniProt O43364 129-215) (O43364 129-215): as the sequence (O43364 129-215 R185K) above, with K57R counted along it
# HOXC10 [13] = target: HOXC10 (Homo sapiens, UniProt Q9NYD6 254-340)
# Chain of HOXC10 (Homo sapiens, UniProt Q9NYD6 254-340) (Q9NYD6 254-340): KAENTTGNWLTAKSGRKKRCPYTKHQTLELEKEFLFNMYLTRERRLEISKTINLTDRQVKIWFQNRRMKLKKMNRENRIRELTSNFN
# HOXC10 [14] = target: HOXC10 (Homo sapiens, UniProt Q9NYD6 254-340, K271E)
# Chain of HOXC10 (Homo sapiens, UniProt Q9NYD6 254-340, K271E) (Q9NYD6 254-340 K271E): as the sequence (Q9NYD6 254-340) above, with K18E counted along it
# HOXB6 [15] = target: HOXB6 (Homo sapiens, UniProt P17509 132-218, K202E)
# Chain of HOXB6 (Homo sapiens, UniProt P17509 132-218, K202E) (P17509 132-218 K202E): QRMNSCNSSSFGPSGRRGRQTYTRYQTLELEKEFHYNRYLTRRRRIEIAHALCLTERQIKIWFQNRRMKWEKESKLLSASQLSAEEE
# HOXB6 [16] = target: HOXB6 (Homo sapiens, UniProt P17509 132-218)
# Chain of HOXB6 (Homo sapiens, UniProt P17509 132-218) (P17509 132-218): as the sequence (P17509 132-218 K202E) above, with E71K counted along it
# PAX4 [17] = target: T1, PAX4 (Homo sapiens, UniProt O43316 9-242, R200K)
# T1 sequence: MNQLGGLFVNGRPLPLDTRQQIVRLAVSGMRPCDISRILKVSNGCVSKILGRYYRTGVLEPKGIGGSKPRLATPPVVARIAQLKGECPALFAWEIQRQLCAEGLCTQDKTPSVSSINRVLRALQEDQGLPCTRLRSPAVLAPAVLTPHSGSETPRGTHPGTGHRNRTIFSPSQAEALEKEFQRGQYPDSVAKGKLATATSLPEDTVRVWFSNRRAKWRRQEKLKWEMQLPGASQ
# PAX4 [18] = target: T2, PAX4 (Homo sapiens, UniProt O43316 9-242)
# T2 sequence: T1 sequence with K192R
# NKX2-6 [19] = target: T3, NKX2-6 (Homo sapiens, UniProt A6NCS4 118-204)
# T3 sequence: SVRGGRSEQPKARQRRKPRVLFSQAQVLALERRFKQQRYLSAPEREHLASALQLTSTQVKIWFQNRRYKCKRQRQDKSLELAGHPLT
# PAX4 [20] = target: T4, PAX4 (Homo sapiens, UniProt O43316 9-242, R200Q)
# T4 sequence: T1 sequence with K192Q
# PAX4 [21] = target: T5, PAX4 (Homo sapiens, UniProt O43316 9-242, F177V)
# T5 sequence: T1 sequence with F169V, K192R
# PAX4 [22] = target: T6, PAX4 (Homo sapiens, UniProt O43316 9-242, F177Y)
# T6 sequence: T1 sequence with F169Y, K192R
# NKX2-6 [23] = target: T7, NKX2-6 (Homo sapiens, UniProt A6NCS4 118-204, F151L)
# T7 sequence: T3 sequence with F34L
# PAX4 [24] = target: T8, PAX4 (Homo sapiens, UniProt O43316 9-242, R227W)
# T8 sequence: T1 sequence with K192R, R219W
# PRRX1 [25] = target: PRRX1 (Homo sapiens, UniProt P54821 80-166, F113S)
# Chain of PRRX1 (Homo sapiens, UniProt P54821 80-166, F113S) (P54821 80-166 F113S): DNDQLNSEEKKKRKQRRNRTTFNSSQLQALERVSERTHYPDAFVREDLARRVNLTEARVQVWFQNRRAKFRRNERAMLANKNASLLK
# NKX2-6 [26] = target: T9, NKX2-6 (Homo sapiens, UniProt A6NCS4 118-204, R150C)
# T9 sequence: T3 sequence with R33C
# PROP1 [27] = target: PROP1 (Homo sapiens, UniProt O75360 56-141)
# Chain of PROP1 (Homo sapiens, UniProt O75360 56-141) (O75360 56-141): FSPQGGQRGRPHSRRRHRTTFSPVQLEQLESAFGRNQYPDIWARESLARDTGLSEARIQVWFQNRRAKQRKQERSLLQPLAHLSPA
# PROP1 [28] = target: PROP1 (Homo sapiens, UniProt O75360 56-141, R99H)
# Chain of PROP1 (Homo sapiens, UniProt O75360 56-141, R99H) (O75360 56-141 R99H): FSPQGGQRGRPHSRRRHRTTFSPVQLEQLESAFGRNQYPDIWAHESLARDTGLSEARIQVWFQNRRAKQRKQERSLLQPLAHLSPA
# VAX1 [29] = target: VAX1 (Homo sapiens, UniProt Q5SQQ9 86-172)
# Chain of VAX1 (Homo sapiens, UniProt Q5SQQ9 86-172) (Q5SQQ9 86-172): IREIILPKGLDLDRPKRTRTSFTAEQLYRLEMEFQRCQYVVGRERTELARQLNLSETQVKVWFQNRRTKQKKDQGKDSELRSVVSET
# PROP1 [30] = target: PROP1 (Homo sapiens, UniProt O75360 56-141, F88S)
# Chain of PROP1 (Homo sapiens, UniProt O75360 56-141, F88S) (O75360 56-141 F88S): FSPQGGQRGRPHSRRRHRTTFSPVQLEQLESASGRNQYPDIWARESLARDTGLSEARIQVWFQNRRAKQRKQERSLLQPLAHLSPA
# VAX1 [31] = target: VAX1 (Homo sapiens, UniProt Q5SQQ9 86-172, T142I)
# Chain of VAX1 (Homo sapiens, UniProt Q5SQQ9 86-172, T142I) (Q5SQQ9 86-172 T142I): as the sequence (Q5SQQ9 86-172) above, with T57I counted along it
# PRRX1 [32] = target: PRRX1 (Homo sapiens, UniProt P54821 80-166)
# Chain of PRRX1 (Homo sapiens, UniProt P54821 80-166) (P54821 80-166): as the sequence (P54821 80-166 F113S) above, with S34F counted along it
# VAX1 [33] = target: VAX1 (Homo sapiens, UniProt Q5SQQ9 86-172, K157R)
# Chain of VAX1 (Homo sapiens, UniProt Q5SQQ9 86-172, K157R) (Q5SQQ9 86-172 K157R): as the sequence (Q5SQQ9 86-172) above, with K72R counted along it
# Chain of CRX (Homo sapiens, UniProt O43186 26-111) (O43186 26-111): as the sequence (O43186 26-111 E42D) above, with D17E counted along it
# Chain of HOXA2 (Homo sapiens, UniProt O43364 129-215, R185T) (O43364 129-215 R185T): as the sequence (O43364 129-215 R185K) above, with K57T counted along it
# Chain of ALX4 (Homo sapiens, UniProt Q9H161 200-286) (Q9H161 200-286): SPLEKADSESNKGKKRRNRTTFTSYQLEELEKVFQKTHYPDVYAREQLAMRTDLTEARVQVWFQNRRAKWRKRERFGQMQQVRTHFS
# Chain of ALX4 (Homo sapiens, UniProt Q9H161 200-286, Q225E) (Q9H161 200-286 Q225E): as the sequence (Q9H161 200-286) above, with Q26E counted along it
sequence,measurement,setting,value
ACCGGGCG,binding signal,CRX [1],"7.62 upbm affinity estimate (log intensity, higher = more binding, comparable within an allelic series)"
same,binding signal,ALX4 [2],"7.78 upbm affinity estimate (log intensity, higher = more binding, comparable within an allelic series)"
same,binding signal,ALX4 [3],"7.99 upbm affinity estimate (log intensity, higher = more binding, comparable within an allelic series)"
same,binding signal,HOXA2 [4],"6.76 upbm affinity estimate (log intensity, higher = more binding, comparable within an allelic series)"
same,binding signal,CRX [5],"7.73 upbm affinity estimate (log intensity, higher = more binding, comparable within an allelic series)"
same,binding signal,ALX1 [6],"6.09 upbm affinity estimate (log intensity, higher = more binding, comparable within an allelic series)"
same,binding signal,HOXA2 [7],"10.3 upbm affinity estimate (log intensity, higher = more binding, comparable within an allelic series)"
same,binding signal,ALX1 [8],"6.25 upbm affinity estimate (log intensity, higher = more binding, comparable within an allelic series)"
same,binding signal,HOXA2 [9],"10.3 upbm affinity estimate (log intensity, higher = more binding, comparable within an allelic series)"
same,binding signal,CRX [10],"7.79 upbm affinity estimate (log intensity, higher = more binding, comparable within an allelic series)"
same,binding signal,ALX1 [11],"6.19 upbm affinity estimate (log intensity, higher = more binding, comparable within an allelic series)"
same,binding signal,HOXA2 [12],"7.26 upbm affinity estimate (log intensity, higher = more binding, comparable within an allelic series)"
CGGCGTCC,binding signal,CRX [1],"7.94 upbm affinity estimate (log intensity, higher = more binding, comparable within an allelic series)"
same,binding signal,HOXC10 [13],"10 upbm affinity estimate (log intensity, higher = more binding, comparable within an allelic series)"
same,binding signal,CRX [5],"8 upbm affinity estimate (log intensity, higher = more binding, comparable within an allelic series)"
same,binding signal,HOXC10 [14],"10.1 upbm affinity estimate (log intensity, higher = more binding, comparable within an allelic series)"
same,binding signal,CRX [10],"8.06 upbm affinity estimate (log intensity, higher = more binding, comparable within an allelic series)"
CAGGGCGG,binding signal,CRX [1],"8.46 upbm affinity estimate (log intensity, higher = more binding, comparable within an allelic series)"
same,binding signal,HOXB6 [15],"8.95 upbm affinity estimate (log intensity, higher = more binding, comparable within an allelic series)"
same,binding signal,CRX [5],"8.33 upbm affinity estimate (log intensity, higher = more binding, comparable within an allelic series)"
same,binding signal,CRX [10],"8.31 upbm affinity estimate (log intensity, higher = more binding, comparable within an allelic series)"
same,binding signal,HOXB6 [16],"8.83 upbm affinity estimate (log intensity, higher = more binding, comparable within an allelic series)"
CCGGTCCC,binding signal,CRX [1],"8.46 upbm affinity estimate (log intensity, higher = more binding, comparable within an allelic series)"
same,binding signal,PAX4 [17],"9.29 upbm affinity estimate (log intensity, higher = more binding, comparable within an allelic series)"
same,binding signal,PAX4 [18],"9.34 upbm affinity estimate (log intensity, higher = more binding, comparable within an allelic series)"
same,binding signal,CRX [5],"8.54 upbm affinity estimate (log intensity, higher = more binding, comparable within an allelic series)"
same,binding signal,NKX2-6 [19],"9.32 upbm affinity estimate (log intensity, higher = more binding, comparable within an allelic series)"
same,binding signal,PAX4 [20],"9.4 upbm affinity estimate (log intensity, higher = more binding, comparable within an allelic series)"
same,binding signal,PAX4 [21],"9.28 upbm affinity estimate (log intensity, higher = more binding, comparable within an allelic series)"
same,binding signal,PAX4 [22],"9.27 upbm affinity estimate (log intensity, higher = more binding, comparable within an allelic series)"
same,binding signal,NKX2-6 [23],"9.15 upbm affinity estimate (log intensity, higher = more binding, comparable within an allelic series)"
same,binding signal,PAX4 [24],"9.3 upbm affinity estimate (log intensity, higher = more binding, comparable within an allelic series)"
same,binding signal,CRX [10],"8.54 upbm affinity estimate (log intensity, higher = more binding, comparable within an allelic series)"
CTAACTCC,binding signal,CRX [1],"9.81 upbm affinity estimate (log intensity, higher = more binding, comparable within an allelic series)"
same,binding signal,CRX [5],"9.62 upbm affinity estimate (log intensity, higher = more binding, comparable within an allelic series)"
CACCACGC,binding signal,CRX [1],"8.26 upbm affinity estimate (log intensity, higher = more binding, comparable within an allelic series)"
same,binding signal,PRRX1 [25],"9.44 upbm affinity estimate (log intensity, higher = more binding, comparable within an allelic series)"
same,binding signal,NKX2-6 [26],"9.32 upbm affinity estimate (log intensity, higher = more binding, comparable within an allelic series)"
same,binding signal,CRX [5],"8.36 upbm affinity estimate (log intensity, higher = more binding, comparable within an allelic series)"
same,binding signal,ALX1 [6],"6.3 upbm affinity estimate (log intensity, higher = more binding, comparable within an allelic series)"
same,binding signal,NKX2-6 [19],"9.32 upbm affinity estimate (log intensity, higher = more binding, comparable within an allelic series)"
same,binding signal,ALX1 [8],"6.36 upbm affinity estimate (log intensity, higher = more binding, comparable within an allelic series)"
same,binding signal,PROP1 [27],"6.81 upbm affinity estimate (log intensity, higher = more binding, comparable within an allelic series)"
same,binding signal,PROP1 [28],"6.8 upbm affinity estimate (log intensity, higher = more binding, comparable within an allelic series)"
same,binding signal,VAX1 [29],"7.04 upbm affinity estimate (log intensity, higher = more binding, comparable within an allelic series)"
same,binding signal,NKX2-6 [23],"9.49 upbm affinity estimate (log intensity, higher = more binding, comparable within an allelic series)"
same,binding signal,PROP1 [30],"6.67 upbm affinity estimate (log intensity, higher = more binding, comparable within an allelic series)"
same,binding signal,VAX1 [31],"7.3 upbm affinity estimate (log intensity, higher = more binding, comparable within an allelic series)"
same,binding signal,CRX [10],"8.34 upbm affinity estimate (log intensity, higher = more binding, comparable within an allelic series)"
same,binding signal,ALX1 [11],"6.37 upbm affinity estimate (log intensity, higher = more binding, comparable within an allelic series)"
same,binding signal,PRRX1 [32],"9.04 upbm affinity estimate (log intensity, higher = more binding, comparable within an allelic series)"
same,binding signal,VAX1 [33],"7.04 upbm affinity estimate (log intensity, higher = more binding, comparable within an allelic series)"
